Test results reported in the OligoGym collection.

Each sequence was assayed against MRPL14 (assay: pooled miR-30 sensor sort-seq; sequence = guide strand). Conditions: shRNA.
Further: reference of the scale not given here.

Row | Sequence | sensor-assay potency score (higher = more potent)
1 | TTGCCCACTCCATTCTTCTTAT | -0.852
2 | TGAATCGCACTCAGACTCCCAG | -0.455
3 | TTCTTATAGACATGGATGCAGC | -1.01
4 | TAGTATCTGGTCGCCCACCTTG | -1.26
5 | ATTCTTCTTATAGACATGGATG | -1.46
6 | TTGATGGCCAGTAGTATCTGGT | -0.918

What follows are sequences tested against MRPL21 in the same assay as above. Conditions: shRNA.

Row | Sequence | sensor-assay potency score (higher = more potent)
7 | TCTGTGAATTGAACCTTCGAGA | -0.658
8 | TTATCCGGAGGACAGTCTGCGG | -1.53
9 | TTTAGGAACATATCCTGGTAGA | -0.392
10 | TTTTAGGAACATATCCTGGTAG | 0.0621
11 | TTCTTCTTGAAGTTTTTCCTTT | -0.465
12 | TATCCGGAGGACAGTCTGCGGG | -1.15
13 | AATTGAACCTTCGAGAAGCAGA | -0.954
14 | TTCATTTCCAATTAAGATCAGG | -0.523
15 | TTGAAGTTTTTCCTTTTCCTGA | -0.489
16 | TCGAACAAGATCCTTTCCGAGG | -1.49
17 | TATCCTGGTAGATATGAAGTGC | -0.473
18 | TTCTACTCGAACAAGATCCTTT | 0.318

The sequences below were run against MRPL30 in the same assay as above. Conditions: shRNA.

Row | Sequence | sensor-assay potency score (higher = more potent)
19 | TCACAGTCTGTAGTCTGCCTGG | -0.534
20 | ATTCTTGTGAACTTGAGGGGTA | -0.0278
21 | TTTGTCACAGTCTGTAGTCTGC | -0.242
22 | TTAAATAAAAACAATTTGCATT | -0.896
23 | TTTTTCTAATCCAAGCATCTTT | -0.539
24 | TTCAATTTTGCATTCACTGAAG | -0.704
25 | TATTCTGGTAACAATATGCAGT | -0.632
26 | TATTCTTGTGAACTTGAGGGGT | 0.0626
27 | TTTGTGACGAATCCAATCTGTA | -0.546
28 | TAGACATGTTCTCCTCTGCTGG | -0.684

What follows are sequences tested against MRPS18C in the same assay as above. Conditions: shRNA.

Row | Sequence | sensor-assay potency score (higher = more potent)
29 | TTGAGCTCTCTTAATTGCTTTT | -1.05
30 | ATTTCTTTCTGTTTCTTCCCAC | 0.584
31 | TTTCTTTCTGTTTCTTCCCACA | -1.1
32 | TACCTGTTGTGAACAACCTCTT | 0.47
33 | TACCAAGTGTGTCAACTTCTTC | -0.886
34 | TTTGAGCTCTCTTAATTGCTTT | -0.321
35 | TAGGGTCCTTGAGATATGCAGG | -0.899
36 | ATACCTGTTGTGAACAACCTCT | -0.0858
37 | TTGTGAACAACCTCTTCTCCAA | -0.0976
38 | TTTCTTCCCACAAAGACCTGTA | 0.204
39 | TGTGATTTCTTTCTGTTTCTTC | 0.701
40 | TGCTTTTGTGATTTCTTTCTGT | 0.125
